Laboratory results from ChEMBL document CHEMBL3988442, “University of Dundee, Small-Polar-MMV Screening Library” (2021).

Legend:
[1] = target: T1, Aspartate--tRNA(Asp/Asn) ligase (Mycobacterium tuberculosis (strain ATCC 25618 / H37Rv)) (UniProt P9WFW3); assay: Assay for Asp RNA synthetase-1 from Mycobacterium tuberculosis; type: functional; set-up: scale not given: direction of the effect not stated beside the values; details: 30 µM; further: in the data most compounds retested in dose-response had high values
T1 sequence (whole entry): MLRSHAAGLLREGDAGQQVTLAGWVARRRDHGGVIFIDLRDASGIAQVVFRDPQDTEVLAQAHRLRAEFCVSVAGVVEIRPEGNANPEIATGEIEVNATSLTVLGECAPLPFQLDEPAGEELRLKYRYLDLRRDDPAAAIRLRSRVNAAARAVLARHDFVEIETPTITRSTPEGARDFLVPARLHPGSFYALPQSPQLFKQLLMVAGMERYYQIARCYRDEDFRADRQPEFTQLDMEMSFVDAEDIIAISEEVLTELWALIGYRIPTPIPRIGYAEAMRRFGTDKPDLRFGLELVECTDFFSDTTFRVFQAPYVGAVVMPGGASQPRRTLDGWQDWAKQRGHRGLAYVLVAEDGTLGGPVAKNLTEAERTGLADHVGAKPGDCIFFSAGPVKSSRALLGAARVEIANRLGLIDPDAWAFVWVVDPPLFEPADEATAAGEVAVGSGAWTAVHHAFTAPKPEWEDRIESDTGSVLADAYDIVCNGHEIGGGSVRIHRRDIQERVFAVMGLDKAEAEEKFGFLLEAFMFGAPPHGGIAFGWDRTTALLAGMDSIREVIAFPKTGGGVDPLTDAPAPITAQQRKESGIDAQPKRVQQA

[2] = target: Shiga toxin 2 (Escherichia coli O157:H7) (UniProt P09385+P09386); assay: E. coli 0.157:H7 Shiga Toxin SOP - stx2 screening assay; type: functional; set-up: scale not given: direction of the effect not stated beside the values; details: 30 µM

SMILES | Percent Effect [1] | Percent Effect [2]
O=C(c1cccnc1)N1CCCC(c2cc(C(F)F)n3ncnc3n2)C1 (stereo not given) | 5.29% | 8.99%
Cc1ccc2oc(C(=O)N3CCCC(c4noc(C)n4)C3)cc2n1 (stereo not given) | -6.59% | -27.4%
COc1ccc(CNCc2ccnc(N3CCOCC3)c2)cc1OC | -2.66% | -52.5%
CCCc1nc(C)c(C(=O)NCCN2CCN(CC)CC2)s1 | -0.278% | -15.4%
Cn1ncc2c1C(COCC1CC1)CN(Cc1ccoc1)C2 (stereo not given) | -4.51% | -1.73%
Cc1noc(C)c1CN1CC[C@H]2OCC[C@@H](C(=O)N3CCCO3)[C@@H]2C1 | -1.14% | -15.4%
Cc1ccc([C@]2(O)CC[C@H]3CN(Cc4cccc(Cl)c4Cl)C[C@H]32)nc1 | 7.16% | 6.78%
Cc1cc(C)c(CNC(=O)NCCOc2ccc3c(c2)CCC3)c(=O)[nH]1 | -2.17% | 15%
CC(=O)N1CCC2(CCN(C(=O)c3ccc(C)c(C(F)(F)F)c3)CC2)C1 | 17.3% | -10.7%
Cc1nn(C)c2cnn(C(C)C(=O)NCc3cccnc3)c12 (stereo not given) | -7.38% | -21.6%
Clc1ccc(OCCN2CCN(CCn3cncn3)CC2)cc1 | -1.39% | -23.5%
O=C1NC(c2ccccc2)=N[C@@]12CC[C@@H]1CN(Cc3ccco3)C[C@@H]12 | 3.61% | -16.5%
COc1ccccc1C(=O)N1Cc2cc(C)ccc2OCC1CN(C)C (stereo not given) | 1.89% | -7.43%
O=C(NCCNc1ccc(C(F)(F)F)cn1)c1ccc(Br)cc1F | -0.778% | 38.5%
CCN(Cc1cccc(Cl)c1)Cc1nc2c(cnn2C)c(=O)[nH]1 | -2.28% | 31.3%
Cc1n[nH]c(C)c1C1COCCN1C(=O)c1cc(Cl)c[nH]1 (stereo not given) | 2.63% | -24.9%
COc1cc(/C=C/c2ncc(C(=O)O)s2)cc(Cl)c1O | -0.0437% | -52.2%
CN(Cc1ccccc1F)C(=O)CS(=O)(=O)Cc1ccc(Cl)c(Cl)c1 | 2.16% | 37%
Cc1nc(C(=O)N2CCC(Nc3cccnn3)CC2)cs1 | -7.35% | -19.2%
Cc1ccsc1CN(CCN(C)C)Cc1ccccn1 | -0.167% | 1.36%
